Assay results: PubChem BioAssay (Tox21)
“And” between values parts separate entries of the source, which are not always exact repeats. Equal values may be shown once. Results filed as inconclusive are left out. Unmarked numbers belong to inactive results. Calls follow the shape of the dose curve; as a rule, active = well fitted cell-killing curve with a large enough effect in the repeat runs; inconclusive = weak or mixed curves, or effect the other way; inactive = flat fitted curve, though single readings scatter.
% is scaled to controls: 0 for no effect and ±100 for the full control effect.

Assay: qHTS RealTime-Glo MT Cell Viability Assay in HEK293 cells - 40 hour (AID 1224874); also: nearly all actives have a fitted effect of over 50% in size
Conditions: RealTime-Glo luminescence; max response: hits give low values
Description: U.S. Tox21 Program National Center for Advancing Translational Sciences [NCATS] NIH Chemical Genomics Center [NCGC] U.S. Environmental Protection Agency [EPA] National Institutes of Environmental Health Sciences [NIEHS] National Toxicology Program [NTP] U.S. Food and Drug Administration [FDA] Tox21 Assay Overview: Measure of cell viability is critical in the cell-base assay. Analysis of cell viability is necessary for the characterization of cell responses to cytotoxic drugs and environmental stress. A RealTime-Glo MT Cell Viability Assay to monitor cell viability in real time of continues cell culture during 40 hours of compound treatment was used to screen Tox21 10K library compounds in Hek293 cells. The RealTime-Glo MT Cell Viability Assay is a nonlytic, homogeneous, bioluminescent method to measure cell viability in real time using a simple, plate-based method. The assay involves adding NanoLuc luciferase and a cell-permeant prosubstrate to cells in culture. Viable cells reduce the proprietary prosubstrate to generate a substrate for NanoLuc luciferase. This substrate diffuses from cells into the surrounding culture medium, where it is rapidly used by the NanoLuc Enzyme to produce a luminescent signal. The signal correlates with the number of viable cells, making the assay well suited for cytotoxicity studies.
Tox21 Assay Protocol Summary: The mixture of Hek293 cell suspension and reagents were dispensed at 600cells/6 ul/well in 1536-well tissue culture treated black solid bottom plates using a Multidrop dispenser. After the assay plates were incubated at a 37 C/5% CO2 incubator for 5 hours, 23 nL of compounds dissolved in DMSO, positive and negative controls was transferred to the assay plate by a pintool work station. The plates were incubated at 37 C for 40 hours. The luminescence intensity were measured at 0h, 8h, 16h, 24h, 32h and 40h time points using ViewLux plate reader during compound treatment.
Nc1c2c(nc3ccccc13)CCCC2O (stereo not given) showed a max response of 24.6%.
For CCN(CC)CCOCCOC(=O)C1(c2ccccc2)CCCC1, the max response was -9.14%.
Work on CCC=O yielded a max response of 5.02%.
Compound COC(=O)[C@@H](N)Cc1ccc(O)c(O)c1 has a max response of 2.16%.
COC(=O)C1=C(C)NC(C)=C(C(=O)OC)C1c1ccccc1[N+](=O)[O-] gave a max response of -16.8%.
CC(=O)OCC(=O)[C@@]1(O)CC[C@H]2[C@@H]3CCC4=CC(=O)CC[C@]4(C)[C@H]3C(=O)C[C@@]21C gave a max response of -9.91%.
Compound CCOC(C)(C)C has a max response of 7.98%.
In the case of Cc1cc2c(cc1S(N)(=O)=O)S(=O)(=O)CCC2, the max response is reported as 2.68%.
Nc1cc(=O)[nH]c(N)n1 gave a max response of 0.787%.
For COc1c(N2C[C@@H]3CCCN[C@@H]3C2)c(F)cc2c(=O)c(C(=O)O)cn(C3CC3)c12, the max response was -3.41%.
Cc1nc2c([nH]1)c(=O)n(C)c(=O)n2Cc1ccco1 gave a max response of 1.42%.
Work on CCCN(CCC)CCc1cccc2c1CC(=O)N2 yielded a max response of 5.11%.
Compound Cn1cc(S(C)=O)c(=O)c2ccc(F)cc21 (stereo not given) has a max response of -13.8%.
With FC(F)OC(Cl)C(F)(F)F (stereo not given) the max response was 5.59%.
For O=C(O)c1ccccc1OP(=O)(O)O, the max response was -0.358%.
With CC(C)OC(=O)c1ccccc1 the max response was 0.492%.
In the case of C1OCOCO1, the max response is reported as 2.99%.
CC[N+](C)(C)c1cccc(O)c1 showed a max response of -7.12%.
For C[N+](C)(C)CCCCCC[N+](C)(C)C, the max response was 3.71% and 1.42%.
NC(=O)Nc1ccccc1 showed a max response of 3.44%.
Work on CC(C)c1cc2c(cc1S(=O)(=O)O)[C@@]1(C)CCC[C@@](C)(C(=O)O)[C@@H]1CC2 yielded a max response of 1.39%.
Compound CC(=O)c1ccccc1O has a max response of 9.04%.
Work on CCSC(=O)N(CC(C)C)CC(C)C yielded a max response of 5.8%.
Compound CCO/C([O-])=N/c1c[n+](N2CCOCC2)no1 has a max response of 5.08%.
Work on COc1ccccc1OCC(O)CN1CCN(CC(=O)Nc2c(C)cccc2C)CC1 (stereo not given) yielded a max response of -12.4%.
In the case of CCOC(=O)C(=O)OCC, the max response is reported as 6.27%.
Work on C=C(C)C(=O)OCCCCCCCC(C)C yielded a max response of -8.22%.
In the case of O=C1CCCN1C1CCCCC1, the max response is reported as 6.98%.
Compound C=CCOCC(CC)(CO)COCC=C has a max response of 5.04%.
CC(=O)OCC(CCn1cnc2cnc(N)nc21)COC(C)=O gave a max response of -0.0813%.
With COC(=O)NN the max response was 1.74%.
With NS(=O)(=O)c1cc2c(cc1Cl)NC(C1CC3C=CC1C3)NS2(=O)=O (stereo not given) the max response was 11.9%.
For CCOC(=O)CC(C)=O, the max response was 14.1%.
Work on O=C(O)Cc1ccc(CCNS(=O)(=O)c2ccc(Cl)cc2)cc1 yielded a max response of -1.15%.
Work on CN1CCCC1 yielded a max response of 1.57%.
With c1ccc([C@H]2CN3CCSC3=N2)cc1 the max response was 3.46%.
Compound CCn1nc(C(=O)O)c(=O)c2cc3c(cc21)OCO3 has a max response of 4.37%.
Compound COC(=O)CC(C)=O has a max response of 11.5%.
Compound CC(C(=O)O)c1ccc(CC2CCCC2=O)cc1 (stereo not given) has a max response of -1.24%.
In the case of COC(=O)c1c(Cl)c(Cl)c(C(=O)OC)c(Cl)c1Cl, the max response is reported as -27.2%.
